Assay outcomes as filed in PubChem BioAssay.
LmPK inhibitor: blocks Leishmania mexicana pyruvate kinase activity | Q27686 | purified LmPK, Kinase-Glo ATP luminescence, 1 h | Potency, µM (titrated, usually from 57.5 µM), without a hit: at the highest dose activity change, negative = inhibition, most hits filed as inhibitors | 290,000 tested, 0.37% active; also: potency is read from the fitted curve at half-maximal effect; % is scaled to controls: 0 for no effect and ±100 for the full control effect
Target sequence (Q27686 whole entry, looked up): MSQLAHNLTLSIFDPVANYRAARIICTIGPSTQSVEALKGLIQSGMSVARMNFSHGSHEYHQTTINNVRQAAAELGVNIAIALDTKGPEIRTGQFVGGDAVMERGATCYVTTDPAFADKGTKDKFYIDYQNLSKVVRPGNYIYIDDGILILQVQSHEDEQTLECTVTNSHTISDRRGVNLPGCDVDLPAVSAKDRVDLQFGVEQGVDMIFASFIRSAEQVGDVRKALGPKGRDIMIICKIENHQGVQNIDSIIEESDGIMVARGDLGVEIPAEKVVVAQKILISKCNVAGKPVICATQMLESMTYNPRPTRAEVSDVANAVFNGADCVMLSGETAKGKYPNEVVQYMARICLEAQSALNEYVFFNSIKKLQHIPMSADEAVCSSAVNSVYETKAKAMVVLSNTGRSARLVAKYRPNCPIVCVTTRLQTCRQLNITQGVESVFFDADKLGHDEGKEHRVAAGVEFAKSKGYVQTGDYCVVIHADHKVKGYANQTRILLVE
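Purified LmPK (0.1 nM) with 0.5 mM PEP and 0.1 mM ADP in imidazole buffer pH 7.2 with MgCl2/KCl, 1 h at room temperature. ATP formed was read by luciferase luminescence and normalized to no-enzyme and uninhibited controls.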
NS1 inh: inhibitors of influenza NS1 protein function. Potency, µM (highest dose often 46.1 µM), for inactives: at the top dose activity, positive = more growth. 270,000 tested, 0.4% active. AID 2326; calls by dose curve; also: potency is read from the fitted curve at half-maximal effect; actives are rising curves; nearly all actives have a fitted effect of over 50% in size
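OD600 was taken as the measure of yeast growth restored by compound in an NS1-expressing S. cerevisiae strain. Cells had been washed out of glucose medium and diluted 1:100 into galactose -URA medium, pH 6.0.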
Shiga toxin inh: inhibitors of Shiga toxin in Vero cells | Vero cells, Shiga toxin protein synthesis inhibition reporter | inhibition, % at 38.7 µM | 290,000 tested, 9.2% active; in the data active = inhibition mostly above about 28%, no sharp cut-off; inactive = mostly below about 43%; also: 0% is about no effect
FBPA Giardia inh: blocks Giardia fructose-bisphosphate aldolase activity. 290,000 tested, 0.71% active. Potency, µM (series often up to 59.6 µM), without a hit: at the highest dose activity, negative = inhibition, actives largely listed as inhibitors. purified Giardia FBPA. A8B2U2; also: potency is read from the fitted curve at half-maximal effect; % is scaled to controls: 0 for no effect and ±100 for the full control effect; nearly all actives have a fitted effect of over 55% in size
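40 nM FBPA preincubated 10 min at RT with compound (up to 57.5 uM final), then substrate plus GAPDH/TPI/NAD/arsenate coupling and diaphorase/resazurin added. Fluorescence read after 20 min at RT, 525/598 nm.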
CHX counter: affects cycloheximide protein synthesis inhibition readout, counter-screen | 300,000 tested, 12% active | cell reporter, cycloheximide protein synthesis inhibition counterscreen | max response, % | AID 2314; in the data active = max response mostly above about 13%, no sharp cut-off; inactive = mostly below about 14%; also: read at 38.3 µM for the half of the compounds with a filed dose; 0% is about no effect
* = called active by the depositor; ? = inconclusive; nt = no result given; [ ] = dose if it differs, or a comment. Shown are actives, neighbours in structure and some others; about 14% of the full set was active somewhere. Unless noted, calls follow the shape of the dose curve; as a rule, active = well fitted curve in the direction sought with a large enough effect; inconclusive = small, poorly fitted or top-dose-only effect, or another doubt; inactive = no such curve, though single readings can be large; an effect the other way counts as inactive or inconclusive.

SMILES | LmPK inhibitor | NS1 inh | Shiga toxin inh | FBPA Giardia inh | CHX counter
CCc1ccc(NC(=O)C(C)OC(=O)CCC(=O)c2cccs2)cc1 (configuration not stated) | 5% | -26% | 14 | 6% | -1
Cn1cc([N+](=O)[O-])c(C(=O)NCC(=O)O)n1 | 0% | -7% | -20 | 6% | 2
c1ccc(CCNc2nc3ccccc3n3nnnc23)cc1 | -3% | 5% | 21 | 6% | 5
Cc1cccc(-c2cccc(NC(=O)C3CCCN(C(=O)c4ocnc4C)C3)c2)c1 (configuration not stated) | 1% | -12% | 40* | 3% | 29*
C=C1CCN(C(CC(C)C)C(=O)O)S(=O)(=O)c2ccccc21 (configuration not stated) | nt | nt | -4 | 5% | 6
Cc1ccc(OCc2cc(C(=O)N3CCCC3)no2)cn1 | 2% | -16% | 74* | nt | 44*
CCN(Cc1ccccc1)c1ccc(/C=C(\C#N)c2ccccn2)cc1 | -12% | -6% | 98* | -25% | 56*
COc1ccccc1N1CCN(CCCCNS(=O)(=O)c2cccc3c(N(C)C)cccc23)CC1 | nt | 8% | nt | -6% | nt
S=C(Nc1ccc(Cl)cc1)Nc1cccc2cnccc12 | 0% | -62% | 19 | 1.6µM* | 18
Cc1cc(N2CCCC2=O)cc(C)c1CN1C(=O)c2ccccc2C1=O | 0% | 2% | 15 | -5% | 27*
CC(C)CC(=O)Nc1c2c(nn1-c1ccc(F)cc1)CS(=O)C2 (configuration not stated) | 0% | -8% | 19 | 4% | 24*
CC(=O)OC1CC2C(C)(C)C(=O)[C@@H]3OC3[C@@]2(C)C2CC[C@]3(C)C(=CC(=O)OC3c3ccoc3)[C@]12C (some centres not stated) | nt | nt | nt | 5% | nt
Cn1cnnc1SCC(=O)Nc1ccccc1 | 0% | -7% | 1 | -14% | 2
CC1CC(C)CN(C(=O)c2cc3cc(Br)cc(Br)c3o2)C1 (configuration not stated) | -2% | nt | 41* | -1% | 31*
N#Cc1ccc2c(c1)N(CCCN1CCC(O)CC1)c1ccccc1S2 | nt | nt | nt | 3% | nt
O=C(NCC1OCCc2ccccc21)c1cc(COc2c(F)cccc2F)on1 (configuration not stated) | 0% | -1% | 49* | -4% | 35*
COc1cc(/C=C/C(=O)NCc2nc3ccccc3[nH]2)cc(OC)c1OC | 6% | 0% | -4 | 0% | 9
Cc1cc(NC(=O)COc2ccc(C(C)(C)C)cc2)no1 | 1% | -7% | 50* | -9% | 32*
Cc1noc(C)c1-c1cncnc1Nc1ccccc1 | nt | nt | nt | 0% | nt
Cc1ccc(C)n1-c1cccc(NC(=O)c2ccccc2)c1 | 2% | 10% | 38* | -4% | 19*
O=c1oc2ccccc2nc1/C=C(\O)c1ccc(Br)cc1 | 0% | -90% | 39* | -16% | 27*
CCOc1ccc(-c2noc(CCCC(=O)NCC3CCCO3)n2)cc1OC (configuration not stated) | -5% | 0% | -6 | nt | -3
COc1ccc(C(=O)N2CCC3(CCCN(Cc4nccs4)C3)CC2)cc1 | nt | nt | nt | -1% | nt
CNc1nc(Nc2ccc(Br)cc2)nc(N)c1[N+](=O)[O-] | -8% | 20% | 51* | 4% | 24*
Cc1cc(NC(=O)c2ccco2)ccc1NC(=O)Cc1cccs1 | -8% | 2% | 32* | 0% | 20*
SMILES | LmPK inhibitor | NS1 inh | Shiga toxin inh | FBPA Giardia inh | CHX counter
O=C(CCl)Nc1cn(-c2ccccc2)nc1-c1ccccc1 | 1% | nt | 37 | -5% | 39*
Cc1cccc(NC(=O)CCS(=O)(=O)c2ccccc2)n1 | -3% | 6% | 54* | 10% | 24
O=[N+]([O-])c1ccccc1S(=O)(=O)c1ccccc1[N+](=O)[O-] | 4% | 0% | -2 | 1% | -3
CCN(CC)S(=O)(=O)c1ccc2c(c1)nc(-c1ccccn1)n2C | 4% | -4% | 83* | 3% | 23*
Cc1c(C(=O)N(C)c2cccc(Cl)c2)cnn1-c1ccccc1 | 1% | -14% | 60* | -11% | 39*
O=c1oc2ccc(Cl)cc2nc1/C=C(\O)c1cccs1 | 9% | -42% | 56* | ? | 62*
COc1ccc(/C=C/C(=O)Nc2cc(S(=O)(=O)N3CCOCC3)ccc2C)cc1OC | 1% | nt | -9 | -2% | -3
C=CCOC(=O)/C(=C/c1cccc2ccccc12)NC(=O)c1ccccc1 | 3% | 0% | 92* | -4% | 66*
Cc1ccn(CCNC(=O)C2CCC(=O)N(CCc3ccc(Cl)cc3)C2)n1 (configuration not stated) | -6% | 5% | -33 | nt | 1
CC(Cc1cccs1)NC(=O)Nc1ccc([N+](=O)[O-])cc1 (configuration not stated) | 5% | -42% | 73* | -2% | 30*
COc1ccccc1Cn1[nH]nnc1=S | 10% | 5% | -9 | ? | -2
Cc1[nH]c2ccccc2c1/C=N/Nc1ccc([N+](=O)[O-])cc1 | -18% | 5% | 77* | ? | 19*
O=C(O)c1ccc(C(=O)Nc2cccc3cccnc23)cc1 | nt | nt | 29 | nt | 10
COc1ccc(/C=N/NC(=O)NC23CC4CC(CC(C4)C2)C3)c(OC)c1 | 3% | -5% | -6 | 12% | -5
COCCCN1C(=O)C(=O)/C(=C(/O)c2ccc(S(=O)(=O)N3CCCCC3)cc2)C1c1ccc(O)cc1 (configuration not stated) | 4% | 15% | -7 | 1% | -6
NS(=O)(=O)c1cc(C(=O)OCC(=O)N2CCOCC2)ccc1Cl | 8% | 12% | 5 | 1% | 3
CCS(=O)(=O)N1N=C(c2cccs2)CC1c1cc2cc(C)ccc2nc1Cl (configuration not stated) | -1% | 17% | 58 | -6% | 32*
CSc1nnc(CCNC(=O)OC(C)(C)C)o1 | 3% | 0% | 54* | 4% | 13
CC(C)c1ccc2oc(-c3cc(N)ccc3O)nc2c1 | -29% | -84% | 3 | -15% | 12
C/C(CC(=O)Nc1cc(C)ccn1)=N\NC(=O)c1cccc(F)c1 | -5% | 3% | 110* | -11% | 31*
CCc1ccc(OCc2nnc(SCC(=O)NC3CCCCC3)o2)cc1 | 6% | 1% | 47* | -8% | 20
COc1ccccc1Oc1ccc(N/C=C/C(=O)C(C)(C)C)cc1 | 1% | 9% | 45 | -4% | 14
